# Assay outcomes (PubChem BioAssay)
# MARV entry inh: inhibitors of Marburg virus binding or cell entry; Marburg virus pseudotyped entry inhibition, cell reporter; Potency, µM (highest dose often 37.8 µM), for the others: at the top dose activity change, negative = inhibition, actives largely listed as inhibitors; hit rate 1.8% among 300,000; calls by dose curve; tested in HEK293 cells; further: potency means the concentration at half of the fitted maximal effect; on the % scale 0 is the no-effect control and ±100 the full control effect
# Lassa entry inh: Lassa virus entry inhibition | hit rate 1.2% among 300,000 | Lassa virus pseudotype entry inhibition, cell reporter | Potency, µM (top dose mostly 37.9 µM), without a hit: at the top dose activity change, negative = inhibition, actives largely listed as inhibitors; calls by dose curve; tested in HEK293 cells; further: potency means the concentration at half of the fitted maximal effect; on the % scale 0 is the no-effect control and ±100 the full control effect; nearly all actives have a fitted effect of over 50% in size
# Cycloheximide cs: counter-screen hit for Shiga toxin inhibitors, cycloheximide; hit rate 12% among 300,000; cell reporter, cycloheximide protein synthesis inhibition counterscreen; max response, %; in the data active means max response mostly above about 13%, no sharp cut-off; inactive means mostly below about 14%; further: read at 38.3 µM for the half of the compounds with a filed dose; 0% is about no effect
# Shiga inhibitor: Shiga toxin inhibition; hit rate 9.2% among 290,000; inhibition, % at 38.7 µM; Vero cells, Shiga toxin protein synthesis inhibition reporter; AID 2315; in the data active means inhibition mostly above about 28%, no sharp cut-off; inactive means mostly below about 43%; further: 0% is about no effect
# Active calls of the source: *; ? = inconclusive; · = no result given; + = active, no number; [ ] = another dose, or the depositor's remark. Sampled rows, rich in hits. Any-hit rate of the full collection: about 12%.
SMILES,MARV entry inh,Lassa entry inh,Cycloheximide cs,Shiga inhibitor
O=C(c1ccco1)n1nc(NCc2ccccc2)nc1NCc1ccccc1,-21.9%[46.1 µM],-16.1%,9.9*,37.2*
O=C(c1cc2nc(C3CC3)cc(C(F)F)n2n1)N1CCOCC1,-1.3%,10.6%,9.6,32.5*
O=C(Nc1ccc(N2CCOCC2)nc1)c1ccc(F)cc1,3.1%,9.0%,41.1*,47.9*
CCOc1ccc(/C=C/C(=O)NCc2ccccc2)cc1,1.5%,-19.0%,20.3*,29.6
O=C(Cn1nc(-c2ccc3c(c2)OCCO3)ccc1=O)Nc1cccc(NC(=O)c2ccccn2)c1,·,·,1.5,17.4
O=C(COC(=O)CCSc1ccc(Cl)cc1)NCc1ccccc1Cl,6.1%,13.8%,-1.2,12.3
O=C1OCc2ccc(NC(=O)c3c(F)cccc3Cl)cc21,?,0.8%[46.1 µM],17.0*,30.3
CCOc1cc(N2CCOCC2)c(OCC)cc1NC(=O)c1ccc(OC(C)C)cc1,-1.3%[46.1 µM],-23.2%,-0.6,16.7
CC(=O)Nc1ccc(/C(C)=N/NC(=O)C2CC2c2ccccc2)cc1 (centres undefined),3.4%,0.0184µM*,5.5,-1.2
CCCN(CC(=O)Nc1ccccc1OC)C(=O)c1cccc(S(=O)(=O)Nc2ccc(OC)cc2)c1,-21.8%,-12.8%[46.1 µM],·,·
O=C(O)[C@@H]1C[C@H](C(=O)O)N1,-8.4%,23.3%,8.4,-3.2
COC(=O)CN1C(=O)C(O)(CC(=O)c2ccc(Cl)cc2)c2ccccc21 (centres undefined),·,·,-3.0,-9.6
CSc1cccc(Nc2cc(C(=O)NCCCN(C)c3ccccc3)c3ccccc3n2)c1,·,-10.3%[46.1 µM],·,·
O=C(NCC(c1ccc(Cl)cc1)N1CCCCC1)c1ccc(F)cc1 (centres undefined),2.82µM*,-25.6%[46.1 µM],·,·
CCOc1ccc(/C=C2\CCC(C3CCCC3)C2=O)cc1 (centres undefined),?,1.4%[46.1 µM],22.2*,21.4
COc1ccc(C(=O)Nc2ccc(NS(=O)(=O)c3ccccc3)cc2)cc1OC,-14.2%[46.1 µM],-4.1%,-6.0,-6.6
CCOC(=O)C1C(=O)C=C(c2ccc(C)cc2)CC1c1ccco1 (centres undefined),12.8%,-15.8%,21.0*,53.7*
COc1ccc(S(N)(=O)=O)cc1C(=O)OCC1CCCCC1,3.9%[46.1 µM],?,-5.3,-5.4
COc1ccccc1[C@H]1/C(=C(\O)c2ccc(C)cc2)C(=O)C(=O)N1CCN1CCOCC1,14.6%,·,·,·
O=Cc1cn(-c2ccccc2)nc1-c1ccc(F)cc1,·,·,+,16.1
O=C1NC(=O)/C(=C/c2cccc(O)c2)N1,·,·,3.5,-3.4
CCC(=O)Nc1ccccc1-c1nc2ccccc2n(C(C)C(=O)Nc2ccc(OC)cc2)c1=O (centres undefined),-25.1%[46.1 µM],-24.8%[46.1 µM],·,·
c1ccc(-c2noc(CSc3nc4ccccc4o3)n2)cc1,12.8%,14.8%,17.1,56.3
Cc1cccc(C)c1Nc1c(-c2ccccc2Cl)nc2cnccn12,?,-16.4%[46.1 µM],·,·
O=C(Nc1cccc(Cl)c1N1CCCC1)c1cccc(-c2cc3ccccc3oc2=O)c1,-28.2%,-7.1%[14.3 µM],25.5*,39.1
SMILES,MARV entry inh,Lassa entry inh,Cycloheximide cs,Shiga inhibitor
CCOC(=O)N1CCC(NC(=O)c2ccc3c(c2)sc2nc(-c4ccccc4)cn23)CC1,11.2µM*,?,38.9*,69.0*
O=C(c1ccc(COc2ccccc2Br)cc1)N1CCCCCC1,·,·,30.5*,59.7*
O=C(NCC(=O)N1CCCC1)c1cccs1,2.1%,21.7%,16.8*,25.8*
COc1ccc(NC(=O)c2cc(-c3ccccc3Cl)on2)cc1,·,·,43.7*,129.9*
Cc1ccc2nc(NCc3ccccc3)c(C#N)cc2c1,0.5%[46.1 µM],3.5%,19.9,35.6
CCc1ccc(N(C(=O)c2ccco2)C(C(=O)NC2CCCC2)c2ccncc2)cc1 (centres undefined),-4.2%[46.1 µM],·,15.0*,74.2*
O=C([C@H](Cc1ccccc1)N1C(=O)c2ccccc2C1=O)N1CCOCC1,?,0.5%[46.1 µM],6.6,-22.3
O=C(N/C(=C\c1cccc([N+](=O)[O-])c1)C(=O)N1CCOCC1)c1ccc([N+](=O)[O-])cc1,·,·,-7.0,3.5
CC(C)c1ccccc1NC(=O)Cn1c(/C=C/c2ccccc2)nc2ccccc21,13.9%[46.1 µM],13.0%,36.2*,53.2*
CCOc1ccc(CC(=O)C2=C(N3CCOCC3)CC(C)(C)CC2=O)cc1OCC,22.9%[46.1 µM],-5.3%,-2.2,-8.4
O=C(Nc1ccc2c(c1)OCO2)OCc1ccccc1,?,?,24.5*,81.3*
COC(=O)n1c(=S)oc2cc(Cl)ccc21,-1.6%,·,-2.2,-16.1
COc1ccc(-c2nnc(SCC(=O)c3cccs3)n2-c2ccc(Cl)cc2)cc1,?,?,40.0*,74.7*
O=C(N/N=C/C=C/c1ccccc1)C1CC1c1ccccc1 (centres undefined),?,0.13µM*,-1.8,1.2
Nc1nc(Nc2cccc(C(F)(F)F)c2)sc1C(=O)c1ccccc1,·,-2.3%[46.1 µM],·,·
CCOC(=O)c1cccc(NC(=O)NC2COc3ccccc3C2)c1 (centres undefined),·,-11.9%[46.1 µM],·,·
FC(F)(F)c1cccc(-n2c(Cn3nnc4ccccc43)n[nH]c2=S)c1,0.0%[46.1 µM],11.6%[46.1 µM],-1.1,-11.8
Nc1nc(-c2ccc(Br)s2)c(Br)s1,8.6%[46.1 µM],22.5%,37.9*,62.7*
CSc1nc2c(c(=O)n1-c1ccc(F)cc1)SCC2,1.7%,12.3%,-1.4,-2.5
O=C(c1ccc(COc2ccc(Cl)cc2)cc1)N1CCCCC1,?,-19.7%[46.1 µM],23.5*,90.5*
CCCCNC(=O)c1ccc2c(c1)ncn2C1CCCC1,13.3%,-11.9%,33.7*,65.4
CC(=O)c1ccc(N2CCN(S(=O)(=O)c3c(C)[nH]c(C)c3C(=O)N3CCCC3)CC2)cc1,8.0%[46.1 µM],4.9%[46.1 µM],10.8,11.5
CCC(=O)Nc1cccc(SC)c1,?,2.6%,-1.3,3.3
O=C(NC1CC1)c1ccc(F)cc1Cl,4.2%,-0.4%,5.9,3.2
O=C(NC(=S)Nc1ccc(CN2CCOCC2)cc1)c1ccc2c(c1)OCCO2,10µM*,-24.4%,30.9*,87.8*
SMILES,MARV entry inh,Lassa entry inh,Cycloheximide cs,Shiga inhibitor
CN(C)c1ccc(NC(=O)c2sc(SCC(=O)Nc3nccs3)nc2N)cc1,-10.9%,9.3%,33.1*,108.7*
OCCCNc1cc(-c2ccnc(Nc3cccc(Cl)c3)n2)ccn1,·,·,23.3*,36.9*
CCC(=O)N1CCc2cc(S(=O)(=O)NCCC(=O)Nc3ccc(OC)c(OC)c3)ccc21,1.4%[46.1 µM],22.1%[46.1 µM],·,·
COC(=O)c1ccc(N=NNc2ccc(C(=O)OC)cc2)cc1,?,?,122.1*,126.6*
O=C(Cn1cc(SCc2ccccc2F)c2ccccc21)N1CCCCC1,·,19.1%[46.1 µM],·,·
COc1ccc(/C=N/NC(=O)c2ccn[nH]2)cc1COc1ccc(Cl)cc1Cl,?,?,-1.8,16.3
COc1ccc(CCNC(=O)C(=O)NCC2CCCN2S(=O)(=O)c2cc(C)ccc2C)cc1 (centres undefined),?,11.2µM*,·,·
COC(=O)c1ccc(OCCOc2ccc(C(=O)OC)cc2)cc1,-8.2%,8.8%,1.8,13.0
